High-throughput results as filed in PubChem BioAssay.
Dicer processing = human Dicer pre-microRNA cleavage inhibition | cat-ELCCA pre-miR-21 Dicer processing, chemiluminescence; hits give high values | AID 1347074 | Q9UPY3 | actives 6% (n = 47,000) | z-score at 25 µM; in the data active = z-score above about 3, passing the limit was not always enough;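 also: higher signal means more uncleaved substrate so more Dicer inhibition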
Target sequence (Q9UPY3 whole entry, looked up): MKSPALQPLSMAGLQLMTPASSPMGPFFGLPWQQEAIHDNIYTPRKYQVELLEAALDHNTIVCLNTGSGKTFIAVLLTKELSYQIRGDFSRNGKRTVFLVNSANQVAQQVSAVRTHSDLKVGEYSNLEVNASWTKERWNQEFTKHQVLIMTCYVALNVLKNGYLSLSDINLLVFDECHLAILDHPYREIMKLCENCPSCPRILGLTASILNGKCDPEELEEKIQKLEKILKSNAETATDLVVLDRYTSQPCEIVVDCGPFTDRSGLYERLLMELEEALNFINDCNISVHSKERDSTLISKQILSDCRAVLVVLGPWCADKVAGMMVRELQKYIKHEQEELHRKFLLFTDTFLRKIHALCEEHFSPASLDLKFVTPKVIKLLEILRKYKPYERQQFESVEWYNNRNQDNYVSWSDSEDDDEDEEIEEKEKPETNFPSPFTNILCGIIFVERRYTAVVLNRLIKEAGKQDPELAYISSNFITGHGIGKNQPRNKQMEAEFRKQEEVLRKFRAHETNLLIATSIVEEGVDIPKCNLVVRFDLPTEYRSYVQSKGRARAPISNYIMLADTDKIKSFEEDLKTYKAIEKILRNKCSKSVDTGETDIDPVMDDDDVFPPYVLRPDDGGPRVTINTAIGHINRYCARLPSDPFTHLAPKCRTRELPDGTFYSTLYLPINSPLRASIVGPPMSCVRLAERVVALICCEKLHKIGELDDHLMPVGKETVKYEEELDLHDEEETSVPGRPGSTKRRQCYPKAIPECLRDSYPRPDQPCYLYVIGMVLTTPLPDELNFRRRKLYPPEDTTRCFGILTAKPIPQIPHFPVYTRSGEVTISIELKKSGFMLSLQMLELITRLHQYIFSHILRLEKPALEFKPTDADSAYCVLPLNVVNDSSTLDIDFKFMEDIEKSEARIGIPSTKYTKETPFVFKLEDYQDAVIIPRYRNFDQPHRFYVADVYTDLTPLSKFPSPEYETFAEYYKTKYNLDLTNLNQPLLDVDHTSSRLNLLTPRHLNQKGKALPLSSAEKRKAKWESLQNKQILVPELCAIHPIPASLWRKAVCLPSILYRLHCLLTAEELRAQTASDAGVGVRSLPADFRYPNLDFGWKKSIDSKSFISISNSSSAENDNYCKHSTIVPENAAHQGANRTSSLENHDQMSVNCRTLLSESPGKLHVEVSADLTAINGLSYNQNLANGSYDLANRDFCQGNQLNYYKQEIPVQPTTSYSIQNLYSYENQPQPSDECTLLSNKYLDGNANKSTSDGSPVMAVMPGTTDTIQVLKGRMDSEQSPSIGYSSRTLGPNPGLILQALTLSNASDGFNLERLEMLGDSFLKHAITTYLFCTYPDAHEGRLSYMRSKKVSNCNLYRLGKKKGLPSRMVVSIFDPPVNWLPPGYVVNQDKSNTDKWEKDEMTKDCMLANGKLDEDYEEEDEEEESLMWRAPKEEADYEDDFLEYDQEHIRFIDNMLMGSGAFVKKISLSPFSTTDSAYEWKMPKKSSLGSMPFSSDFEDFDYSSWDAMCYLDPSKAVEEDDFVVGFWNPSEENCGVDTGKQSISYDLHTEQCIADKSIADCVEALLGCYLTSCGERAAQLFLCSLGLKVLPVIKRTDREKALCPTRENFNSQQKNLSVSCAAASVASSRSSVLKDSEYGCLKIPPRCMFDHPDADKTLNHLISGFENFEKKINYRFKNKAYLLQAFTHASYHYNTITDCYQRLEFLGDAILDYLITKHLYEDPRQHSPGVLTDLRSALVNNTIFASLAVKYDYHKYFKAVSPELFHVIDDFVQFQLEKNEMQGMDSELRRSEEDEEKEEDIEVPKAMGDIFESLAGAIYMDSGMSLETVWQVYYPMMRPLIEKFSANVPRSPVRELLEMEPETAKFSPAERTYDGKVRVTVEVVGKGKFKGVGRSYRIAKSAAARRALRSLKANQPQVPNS
A number is an active result; 0 = inactive. Only a selection was taken, and hits are over-represented in it overall.

SMILES	Dicer processing
CC(C(=O)NNC(=O)C1CC1)n1nnc(-c2cc(C(F)(F)F)cc(C(F)(F)F)c2)n1 (centres undefined)	0
COc1ccc(C2CC(=O)C3=C(C2)Nc2ccccc2NC3c2cccc3ccccc23)cc1OC (centres undefined)	5.4
CC(=O)Nc1sc2c(c(=O)c1O)CCCC2	0
COc1cc(-c2cc3c(c(N)c2C#N)c(=O)oc2ccccc23)cc(OC)c1OC	3.7
O=c1[nH]c2ccc(S(=O)(=O)NCCc3ccc(F)cc3)cc2[nH]1	0
COc1ccc(C2CC(=O)C3=C(C2)Nc2ccccc2NC3c2ccccc2Cl)cc1OC (centres undefined)	0
O=[N+]([O-])c1cccc(-c2csc(=S)n2Nc2ccccc2)c1	0
O=c1oc(-c2ccccc2Cl)nc2ccc(I)cc12	0
CSc1nc(C)c2cc(C)oc2n1	4.3
CC(C)(C)OC(=O)NCCN=Cc1ccc(Cl)cc1	0
Cc1ccc2c(c1)c(C)c(C)n2CC(O)CN1CCCCC1C (centres undefined)	3.6
Cc1ccc(C(NC(=O)C(C)C)c2cc(Cl)c3cccnc3c2O)cc1 (centres undefined)	0
NS(=O)(=O)c1cc(Cl)c(Oc2ccc([N+](=O)[O-])cc2Cl)c(Cl)c1	0
Cc1cccc(Cn2nc(C(C)(C)C)cc2-c2n[nH]c(=S)o2)c1	0
CCCn1c(=O)c2[nH]cnc2n(-c2ccc(Cl)cc2)c1=O	0
O=C1CCC2C(=O)N(CC(=O)N3CCCC3)C(=O)C2C1 (centres undefined)	0
CC(=O)Nc1ccc(S(=O)(=O)Nc2ccc(-c3csc(C)n3)cc2)cc1Cl	0
CC1CCc2c(sc3nnn(CC(=O)N4CCCCC4)c(=O)c23)C1 (centres undefined)	0
O=C1c2ccccc2C(=O)N1c1snnc1-c1ccc(Cl)cc1	0
Cc1ccc(-c2csc3nnc(SCC(=O)Nc4nsc(-c5ccccc5)n4)n23)cc1	4.6
CC1=C(C(=O)Nc2cc(C)ccn2)C(c2ccc(F)cc2)C2=C(CC(C)(C)CC2=O)N1 (centres undefined)	0
CC(C)NC(=O)C1c2ccccc2Oc2ccccc21	0
COc1ccc(CNCc2cc(Br)ccc2OC)cc1	0
Cc1ccc(N2C(=O)C3C4C=CC(CO)(O4)C3C2=O)cc1Br (centres undefined)	0
CCOC(=O)c1c(C)n(-c2cccc(Br)c2)c2ccc(O)cc12	6.5
SMILES	Dicer processing
COc1ccc(C2CC(=O)C3=C(C2)Nc2ccccc2NC3c2cccc(Br)c2)cc1 (centres undefined)	0
CC1CC(=O)c2cnc(N3CCCCC3)nc2C1 (centres undefined)	0
O=C(Oc1cccc2cccnc12)c1ccc(Br)cc1	4.6
CC1CC(NC(=S)Nc2ccc(I)cc2F)CC(C)(C)C1 (centres undefined)	0
O=C1c2ccncc2C(=O)N1c1ccc(F)cc1F	0
Cc1ccc(N=Nc2c(C)[nH]n(-c3ccccc3)c2=O)c(C)c1	0
Cn1nccc1NC(=O)c1ccc(Cl)c(Cl)c1	0
COC(=O)/C(=C/N(C)C)Sc1cc(C)c(Cl)cc1Cl	0
OCCCNC(=S)Nc1cc(Cl)ccc1Cl	0
CCOc1ccc(/C(O)=C2/C(=O)C(=O)N(CCCN(C)C)C23C(=O)N(C)c2ccccc23)cc1 (centres undefined)	5
CCOc1cc(C2C(C(=O)OC)=C(C)NC3=C2C(=O)c2ccccc23)cc(Cl)c1O (centres undefined)	0
O=C(CSc1nccc(-c2cccs2)n1)c1cc(-c2ccc(Cl)c(Cl)c2)no1	4
OC(CNC1CCCCC1)Cn1c2ccccc2c2ccccc21 (centres undefined)	0
COc1cccc(NC(=O)Nc2ccc(Oc3c(Cl)cccc3Cl)nc2)c1	0
Cc1ccc(-n2c(-c3ccc(Cl)c(C)c3)csc2=N)c(C)c1	0
COC(=O)CO/N=C/c1ccc(Cl)cc1Cl	0
COc1ccccc1C1Nc2ccccc2NC2=C1C(=O)CC(c1cccs1)C2 (centres undefined)	0
Cc1ccc(/C(O)=C2/C(=O)C(=O)N(CCN(C)C)C23C(=O)N(C)c2ccccc23)cc1F (centres undefined)	0
Cc1ccc(CC2CC(=O)N(c3ccc(C(=O)O)cc3)C2=O)cc1 (centres undefined)	0
COCCCn1c(O)c(C#N)c(C)cc1=O	0
N#Cc1c(=N)nc2oc3ccccc3c3cc(-c4ccccc4)[nH]c1c23	0
CS(=O)(=O)NCCc1ccc(S(N)(=O)=O)cc1	6.9
C#CCOC(=O)Nc1ccc(OC(C)C)nc1	0
O=C(CSc1nnc2ccccn12)Nc1nc(-c2ccc(Cl)cc2)ns1	0
COc1cc(OC)cc(-c2cc3cnc(N)nc3nc2NC(=O)NC(C)(C)C)c1	0
SMILES	Dicer processing
Nc1cccc(-c2nnc(-c3cccc(N)c3)o2)c1	0
Cn1cc(C2CC(=O)N(c3ccc(O)cc3)C2=O)c2ccccc21 (centres undefined)	0
Cc1onc(-c2ccccc2Cl)c1C(=O)N1CCOC(c2ccccc2)C1C (centres undefined)	0
CCCOC(=O)COc1ccc2c(=O)c(Oc3cc(C)c(Cl)c(C)c3)coc2c1	0
CCOc1cccc(=O)c2c(C)n(CC(=O)c3ccccc3)c(C)c12	0
Cc1ccc(/C(N)=N/OC(=O)C(C)c2ccc(CC(C)C)cc2)cc1 (centres undefined)	0
CCCCCNc1nc(-c2ccccc2)c2c(c1C#N)CC(C)(C)OC2	0
Cc1cc(/C=C(\C#N)S(=O)(=O)c2ccccc2)c(C)s1	0
CCOC(=O)c1cnc2cc(C)[nH]n2c1=O	0
Cc1cc(C(F)(F)F)nc2c([N+](=O)[O-])c(C(C)(C)C)nn12	0
NS(=O)(=O)c1ccc(CNS(=O)(=O)Cc2ccccc2)cc1	0
O=C(NC1=NCCN1)c1c(Cl)cccc1Cl	0
Cc1ccc(-c2cc(Cc3cccs3)c(=O)[nH]n2)cc1	0
COc1ccc(CC2CCC(=NOC(=O)c3cccc(C(F)(F)F)c3)CC2)cc1 (centres undefined)	0
CCOc1ccccc1OCc1nn2c(Cc3ccccc3)nnc2s1	0
COC(=O)C1=C(C)N(c2cc(C)cc(C)c2)C(=O)C1	3.6
CCc1nc2ccccc2n1CC(O)COc1cccc(OC)c1 (centres undefined)	0
CCOC(=O)c1ccc(-n2c(C)c3c(OCC)cccc(=O)c3c2C)cc1	3.6
O=C1NC(c2ccc(OCc3ccccc3)cc2)Nc2sc3c(c21)CCCC3 (centres undefined)	3.6
COc1cccc(-c2nnc(SCc3ccc(Br)cc3)o2)c1	0
Cc1cc(=O)[nH]c(SCC(=O)c2ccc(F)cc2)n1	0
COc1ccccc1OCCSc1nc(C)cc(=O)[nH]1	0
CCn1c[n+](CC(O)COc2ccccc2)c2ccccc21 (centres undefined)	0
CN1c2ccccc2C(C)(C)C12C=Cc1cccc([N+](=O)[O-])c1O2 (centres undefined)	0
Cn1c(=O)c2c(nc3n(-c4ccc5c(c4)OCO5)c(-c4ccccc4)cn23)n(C)c1=O	0
SMILES	Dicer processing
CCN1C(=O)C(O)(CC(=O)c2c(C)cc(C)cc2C)c2ccccc21 (centres undefined)	3.5
CCc1cc2c3c(c1)C(C)=CC(C)(C)N3C(=O)C2=O	0
Cc1csc2sc(-c3ccn[nH]3)c(C)c12	3.5
CCOC(=O)c1[nH]c(C)c(CC)c1C	4.3
O=C(Nc1ccc(Cl)cc1)Nc1cc(Cl)sc1Cl	4.7
Nc1ncnc2c1nc(N/N=C/c1cccnc1)n2[C@H]1O[C@@H](CO)[C@H](O)[C@@H]1O	0
CCOCCOC(=O)C1=C(C)NC2=C(C(=O)CC(c3ccccc3)C2)C1c1ccccc1OCC (centres undefined)	0
CCCCOc1ccc(S(=O)(=O)n2cnc(C)c2)cc1	0
O=[N+]([O-])c1cc2c(c(CSCCO)c1)OCOC2	0
C/C(=C\c1ccc(C(C)C)cc1)C1NCC(c2ccc([N+](=O)[O-])cc2)O1 (centres undefined)	0
CCCc1cnc(N2CCSCC2)nc1	0
O=C(CSc1nc2ccccc2c(=O)n1-c1cccnc1)c1cccs1	0
CN(N)C(=S)Nc1cc(Cl)ccc1Cl	0
COc1ccc(OC)c(C2SCCN2S(=O)(=O)c2ccc3ccccc3c2)c1 (centres undefined)	0
CCNc1[nH]c(=S)nc2sc3c(c12)CCN(C)C3	0
C[C@]12CCC(=O)C=C1CC[C@@H]1[C@@H]2CC[C@@]2(C)[C@H]1CC[C@]2(O)C(=O)CO	3.28
CSc1sc(Br)c2c1/C(=N/OC(=O)c1ccc(Cl)cc1)CC(C)(C)C2	0
Cc1csc2sc(-c3ccnc(SCc4ccccc4)n3)c(C)c12	0
